Laboratory results published in the antibiotic and cytotoxicity screens of Wong et al. (2023).
The campaign covered roughly 39,000 compounds. About 3,300 (8.5%) were called active. The sample as a whole holds a higher share of actives than the screen did.

These compounds were tested on HepG2 (assay: cytotoxicity call (relative viability < 0.9)). Conditions: 10 µM.

Structure (SMILES)	cytotoxicity call
COc1ccc2c3c(n(c2c1)C)[C@H](CO)N(C[C@]13CCN(CC1)C(=O)c1ccccc1F)C(=O)Nc1ccccc1F	inactive
C[C@@H]1CN([C@H](C)CO)C(=O)c2c(c3ccccc3n2C)-c2ccccc2CO[C@@H]1CN(C)Cc1ccc(C(F)(F)F)cc1	inactive
CN(CC=CC#CC(C)(C)C)Cc1cccc2ccccc12.Cl	inactive
CCCOc1ccc(S(=O)(=O)NCC[C@@H]2CCCN2C)cc1-c1nc2c(CCC)nn(C)c2c(=O)[nH]1	inactive
COc1c(-c2coc3cc4c(cc3c2=O)CC(O)C(C)(C)O4)ccc2c1C=CC(C)(C)O2 (stereo not drawn)	active
C[C@@H]1CN([C@H](C)CO)C(=O)c2cccc(NS(=O)(=O)c3cn(C)cn3)c2O[C@H]1CN(C)Cc1ccc(C(=O)O)cc1	inactive
C[C@@H]1CN([C@@H](C)CO)C(=O)Cc2cc(NC(=O)Nc3ccc(F)cc3)ccc2O[C@@H]1CN(C)S(=O)(=O)c1cn(C)cn1	inactive
C[C@@H]1CN([C@@H](C)CO)S(=O)(=O)c2ccc(C#Cc3ccncc3)cc2O[C@H]1CN(C)S(=O)(=O)c1ccc(F)cc1	active
C[C@@H]1CN([C@H](C)CO)C(=O)Cc2cc(NS(C)(=O)=O)ccc2O[C@@H]1CN(C)Cc1ccc2c(c1)OCO2	inactive
C[C@@H]1CN([C@H](C)CO)C(=O)Cc2cc(NC(=O)C3CC3)ccc2O[C@@H]1CN(C)S(=O)(=O)c1ccc(Cl)cc1	inactive
Cc1cc(-c2ccc(N=Nc3ccc4c(S(=O)(=O)[O-])cc(S(=O)(=O)[O-])c(N)c4c3O)c(C)c2)ccc1N=Nc1ccc2c(S(=O)(=O)[O-])cc(S(=O)(=O)[O-])c(N)c2c1O.[Na+].[Na+].[Na+].[Na+]	active
C[C@H]1CCCCO[C@H](CN(C)Cc2ccc(C(=O)O)cc2)[C@@H](C)CN([C@@H](C)CO)C(=O)c2cc(NS(=O)(=O)c3ccccc3)ccc2O1	inactive
C[C@H]1CN([C@@H](C)CO)C(=O)Cc2cc(NC(=O)Cc3ccccc3)ccc2O[C@@H]1CN(C)Cc1ccc(C(F)(F)F)cc1	inactive
Cc1noc(C)c1NC(=O)N(C)C[C@@H]1Oc2ccc(NC(=O)Nc3ccc(C(F)(F)F)cc3)cc2CC(=O)N([C@H](C)CO)C[C@@H]1C	inactive
CC(C)NC(=O)[C@@H]1c2ccccc2C(=O)N(Cc2cc(F)cc(C(F)(F)F)c2)[C@H]1c1ccc(CO)cc1	inactive
COc1ccc(S(=O)(=O)N(C)C[C@@H]2OCCCC[C@@H](C)Oc3ccc(NC(=O)Nc4ccc(F)cc4)cc3C(=O)N([C@@H](C)CO)C[C@@H]2C)cc1	inactive
C[C@@H]1CN([C@@H](C)CO)C(=O)Cc2cc(NC(=O)NC3CCCCC3)ccc2O[C@H]1CN(C)S(C)(=O)=O	active
C[C@H](CO)N1C[C@H](C)[C@H](CN(C)CC2CCCCC2)OCCCC[C@H](C)Oc2ccc(NS(=O)(=O)c3ccc(Cl)cc3)cc2C1=O	active
Cc1ccc(S(=O)(=O)Nc2ccc3c(c2)C(=O)N([C@@H](C)CO)C[C@H](C)[C@@H](CN(C)C(=O)Nc2ccc4c(c2)OCO4)OCCCC[C@@H](C)O3)cc1	inactive

Structure (SMILES)	cytotoxicity call
Cc1noc(C)c1S(=O)(=O)N(C)C[C@H]1OCc2cn(nn2)CCCC(=O)N([C@H](C)CO)C[C@@H]1C	inactive
C[C@@H]1CN([C@H](C)CO)C(=O)c2cc(NS(=O)(=O)c3ccc(F)cc3)ccc2O[C@@H](C)CCCCO[C@H]1CN(C)Cc1ccc(C(F)(F)F)cc1	inactive
Cc1noc(C)c1NC(=O)Nc1ccc2c(c1)C(=O)N([C@@H](C)CO)C[C@H](C)[C@@H](CN(C)C(=O)NC(C)C)O2	inactive
Cc1ccc(Nc2nnc(-c3ccccc3)c3ccccc23)cc1	active
C[C@H](CO)N1C[C@H](C)[C@@H](CN(C)Cc2ccc(Cl)c(Cl)c2)Oc2ccc(NS(=O)(=O)c3ccccc3)cc2CC1=O	inactive
C[C@@H]1CN([C@@H](C)CO)C(=O)Cc2cc(NC(=O)Nc3ccc(F)cc3)ccc2O[C@H]1CN(C)Cc1ccc(C(=O)Nc2ccccc2N)cc1	inactive
COc1cccc(NC(=O)N(C)C[C@@H]2Oc3cc(C#CC4(O)CCCC4)ccc3S(=O)(=O)N([C@@H](C)CO)C[C@@H]2C)c1	inactive
CCC(=O)N(C)C[C@@H]1Oc2ncc(C#C[C@H](C)O)cc2C(=O)N([C@@H](C)CO)C[C@H]1C	inactive
Cn1c(=O)[nH]c(=O)c2c(=O)cc[nH]c21	inactive
C[C@H](CO)N1C[C@H](C)[C@@H](CN(C)C(=O)Nc2cccc3ccccc23)OCCCC[C@H](C)Oc2ccc(NC(=O)Nc3cccc4ccccc34)cc2C1=O	inactive
CN(C[C@@H](O)CN)S(=O)(=O)c1ccccc1	inactive
COc1ccc(-c2coc3cc(O)ccc3c2=O)c(OC)c1OC	inactive
C[C@@H]1CN([C@@H](C)CO)C(=O)Cc2cc(NC(=O)Nc3ccccc3)ccc2O[C@H]1CN(C)C(=O)Nc1cccc2ccccc12	inactive
COc1ccc(CNC(=O)C[C@@H]2CC[C@@H]3[C@@H](COc4ccc(NC(=O)C5CC5)cc4C(=O)N3C)O2)cc1	inactive
C[C@H](CO)N1C[C@H](C)[C@@H](CN(C)Cc2ccc3c(c2)OCO3)OCCCC[C@H](C)Oc2ccc(NS(=O)(=O)c3ccc(Cl)cc3)cc2C1=O	inactive
COc1cccc(S(=O)(=O)N[C@H]2C=C[C@H](CC(=O)NC3CCC3)O[C@@H]2CO)c1	inactive
CCC(=O)NCCC1CCc2ccc3c(c21)CCO3 (stereo not drawn)	active
CNc1[nH]cnc(=S)c1N	inactive
O=C(N[C@@H](c1ccc(-c2ccccc2)cc1)c1cnccn1)C1CCN(Cc2ccc(Cl)c(Cl)c2)CC1	inactive
